MLLE-PAM2 inh = inhibitors of microRNA-mediated deadenylation, human PABP1 MLLE binding; inhibition, % at 20 µM; 0.36% of 360,000 active; P11940; GST-MLLE / FITC-PAM2 fluorescence polarization; AID 588489; in the data active = inhibition above about 35%, passing the limit was not always enough;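 also: plate controls were DMSO wells with GST-MLLE for no effect and wells lacking GST-MLLE protein for full effect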
eIF4H inh = inhibitors of RNA binding by human eIF4H; Q15056; eIF4H fluorescence polarization binding assay; inhibition, % at 35 µM; 0.94% of 290,000 active;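 also: calls also rest on retests at 20 µM and on dose response follow-up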
PERK inhibitor = inhibitors of human PERK kinase; 0.17% of 220,000 active; Q9NZJ5; CHO PERK-DD fusion, SEAP luminescence translation reporter; inhibition, % at 5.6 µM;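 active = inhibition above the mean inhibition of all tested compounds plus 3 SD, set separately per screening campaign, cut at about 2.9% in these data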;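 also: PERK kinase domain activated by AP20187 dimerizer at 100 nM; 0% = DMSO with dimerizer and 100% = rapamycin at 8.4 µM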
PABP polyA inh = PABP-poly(A) binding inhibition; AID 2014; PABP-poly(A) RNA binding, fluorescence polarization; inhibition, % at 35 µM; P11940; 1% of 290,000 active;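 also: calls also rest on retests at 20 µM and on dose response follow-up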
eIF4E 4G PPI = eIF4E/eIF4G interaction inhibition in translation initiation | P63073+Q04637 | TR-FRET eIF4E-eIF4GI(517-606) binding, 2 h | inhibition, % at 21.7 µM | 0.37% of 220,000 active;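 active = inhibition above about 30%, limit read from the data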;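 also: 0% = full FRET control wells and 100% = background wells lacking eIF4GI fragment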
An asterisk follows results filed as active; ? = inconclusive; / = no result given; + = active, no number; [ ] = dose if it differs, or a comment. The list is not random: actives were taken first. Their share in the collection is about 1.6%. Unless noted, no rule for the calls is given here.

SMILES	MLLE-PAM2 inh	eIF4H inh	PERK inhibitor	PABP polyA inh	eIF4E 4G PPI
Cc1cc(O)c2c(CN3CCN(Cc4ccccc4)CC3)cc(=O)oc2c1	11.9	49.8	/	30.2	/
Cc1cc[n+](-c2[nH]c(=O)sc2/C=N/N=C(\[O-])c2ccccc2)cc1	39.5*	72.8	0.1	35.4*	6.0
Brc1cccc(C2CC(c3ccccc3)n3nnnc3N2)c1 (stereo not drawn)	5.6	-5.4	0.1	-13.0	33.8*
COC(=O)C1=C(C)N(c2ccc(OC)cc2)C(=O)/C1=C\c1cccs1	-8.8	+	0.7	70.7*	-3.9
N#Cc1ccc(-c2cccs2)nc1SCc1cccnc1	-14.5	12.4	-1.7	5.4	-6.1
CCc1ccc(/C=C2\Oc3cc(OS(C)(=O)=O)ccc3C2=O)cc1	5.6	-4.5	-0.4	-2.8	2.8
CCCCN(CC)CCCNC(=O)CC1Oc2ccccc2NC1=O (stereo not drawn)	4.2	-2.5	-0.4	-0.9	-21.1
CC1(C)c2ccccc2N2CC(=O)NC21/C=C/c1ccco1 (stereo not drawn)	-25.2	24.5	2.0	-2.9	7.3
O=C(Nc1ccc(F)cc1)c1csc(Cc2ccccc2)n1	-6.6	5.5*	-0.3	96.7	-1.4
NC(=O)COc1ccc(/C=N/NS(=O)(=O)c2ccccc2)cc1	-36.7	96.1	0.2	0.2*	-4.2
CCN(CC)c1ccc(N2C(=O)CSC2=S)cc1	-5.3	61.5*	0.7	14.7	0.0
COc1ccc(N=C2SC(CC(=O)Nc3ccccc3)C(=O)N2CC2CCCO2)cc1 (stereo not drawn)	2.2	-4.8	-1.5	-1.8	1.2
Cc1cccc(NCCC#N)c1	-7.0	79.3	1.1	+	3.9
O=C1CC(N2CCOCC2)C(=O)N1CCN1C(=O)CC(N2CCOCC2)C1=O (stereo not drawn)	-3.9	2.1	1.1	7.2	-1.6
O=C(O)c1ccc(N=Nc2c(O)ccc3ncccc23)cc1	-2.6	90.0*	/	44.6*	/
Cc1ccnc(NC(=O)CCCc2ccccc2)c1	3.8	1.2	0.4	-1.2	1.5
CC(C)CC(=O)NC(=S)NNC(=O)c1ccc([N+](=O)[O-])cc1	8.8	5.8	1.3	1.4	5.1
Cc1cc(N2C(=O)C(O)=C(C(=O)c3ccco3)C2c2cccc(Oc3ccccc3)c2)no1 (stereo not drawn)	-6.5	-1.5	/	12.8	/
O=C(NNC(=O)c1ccccc1O)c1ccc(-c2ccc([N+](=O)[O-])cc2)o1	15.5	/	/	/	/
COc1cc(C(=O)Nc2ccc3c(c2)OCCO3)ccc1-n1cnnn1	6.9	-9.5	-0.1	5.2	4.3
CC1CC(C)(C)OC(C[N+]2(C)CCCCC2)O1 (stereo not drawn)	-132.3	0.6*	0.0	52.5*	-0.6
O=C(N/N=C\c1ccc([N+](=O)[O-])o1)c1cncc(Br)c1	-2.2	70.7*	1.0	54.2*	-5.3
O=C(O)c1ccc(CNc2ccccc2C(=O)O)cc1	0.5	77.4*	0.8	76.8*	-2.2
Cc1ccccc1-c1n[nH]nc1C1=CC(=O)CC(C)(C)C1	-8.4	/	/	/	/
c1cnc2nc(-c3ccc4c(c3)OCO4)cn2c1	8.6	-13.5	-0.7	4.8	6.0
SMILES	MLLE-PAM2 inh	eIF4H inh	PERK inhibitor	PABP polyA inh	eIF4E 4G PPI
O=C(CCS(=O)(=O)c1ccc(Br)cc1)NCCC1=CCCCC1	-0.3	64.4*	/	15.7	/
COc1ccc2c(c1)CC/C(=C/c1ccco1)C2=O	-8.6	?	1.0	+	3.1
CCCCCCCCCCn1c2c(c(=N)c3c1CCC3)CCC2	3.9	-12.7	-0.8	-3.8	-5.6
Cc1ccc(/C=C/C(=O)OCC(=O)NCCN2C(=O)CSC2=O)o1	5.5	5.3	3.2*	-12.0	3.6
CCOC1=C2CN(S(=O)(=O)c3ccc(C)cc3)[C@H](c3cccc(Cl)c3)C[C@H]2[C@H]2C(=O)N(c3ccccc3)C(=O)[C@H]2C1	-6.8	/	/	/	/
COc1ccc(CNC(=O)C(c2ccco2)N(Cc2cccs2)C(=O)Cc2cccs2)cc1 (stereo not drawn)	7.1	-9.3	-0.1	-5.4	1.2
Cc1cc(/C=N/Nc2ccc([N+](=O)[O-])cn2)c(C)n1-c1ccccc1	-40.5	2.8	-0.9	34.7	-27.1
COc1ccc(-n2c(C)cc(/C=C(\C#N)C(=O)NCc3ccco3)c2C)cc1	14.1	57.1	-0.3	0.2*	4.7
CCCc1cc(C(=O)NCc2ccccc2)no1	2.5	4.1	2.1	-4.4	4.4
O=C(NCCOc1cccc2cccnc12)c1cccs1	16.9	+	-0.3	52.2*	-1.7
CN(Cc1ccccn1)C(=O)CC1C(=O)NCCN1Cc1ccc(F)cc1Cl (stereo not drawn)	8.4	/	/	/	/
COc1cccc(C(=O)CSc2nnc(-c3cccs3)o2)c1	-19.5	2.7	0.8	9.5	-3.1
CCOC(=O)NC(=O)/C(C#N)=C\Nc1sccc1C(=O)OC	21.5	?	0.4	?	2.6
O=C(O)Cn1ccnc1	1.3	-4.8	2.9*	2.3	0.8
O=C(COC(=O)CCC1CCCC1)Nc1ccccc1Sc1ccccc1	4.2	1.0	2.9*	8.9	17.1
CCn1cnc2c1c(=O)n(CC(=O)NCC(F)(F)F)c(=O)n2Cc1ccccc1	-53.9	99.2*	0.9	+	1.4
C=C(C)Cn1c(CCNC(=O)c2ccco2)nc2ccccc21	-9.3	-7.9	/	9.2	/
Cc1ccc(C)c(NC(=O)CSc2ccc(-c3cccs3)nn2)c1	9.0	21.6*	1.3	120.4*	1.7
Cc1c(C(=O)OCc2ccccc2)[nH]c2c1C(=O)CC(c1ccco1)C2 (stereo not drawn)	8.3	81.1	0.4	0.7*	15.2
CC(C)(C)c1ccc(C(=O)Nc2ccc(S(N)(=O)=O)cc2)cc1	6.5	61.6*	-0.3	15.1*	5.3
CCNc1nc(NC(C)C)nc(Oc2ccc(=O)n(C)n2)n1	-8.9	2.3	1.4	-4.8	64.9*
CCOC(=O)[C@H]1[C@H]2COc3ccc(Br)cc3[C@H]2N2C(=O)CN(Cc3ccc(C)cc3)C(=O)[C@@]12C	46.8*	/	/	/	/
FC(F)(F)C(F)(F)C(F)(F)c1nc2nc(Cl)c(Cl)nc2[nH]1	48.6*	/	/	/	/
Cn1c(C(C)(O)C(O)c2ccccc2)nc2ccccc21 (stereo not drawn)	/	-0.1	0.9	-7.9	87.5*[fluorescence artefact?]
CN(C)c1ccc(/C=N/NC(=O)c2ccn(C)n2)cc1	-18.9	4.4	3.0*	-0.4	0.7
